Assay outcomes as filed in PubChem.
Only some compounds are listed: those with a hit (about 6.2% of all), similar ones and a draw of the others.
KB-3-1 tox – qHTS assay for MDR1-selective chemotherapeutics: Primary screen using the parental adenocarcinoma cell KB-3-1; KB-3-1 viability, CellTiter-Glo ATP luminescence, 72 h; Potency, µM (highest dose often 46.1 µM), most hits filed as cytotoxic; actives 1.4% (n = 400,000); note: % is set by controls: 0 for no effect and ±100 for the full control effect; nearly all actives have a fitted effect of over 60% in size
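KB-3-1 cells, DMEM (no phenol red) + 10% FBS; compound by pin transfer, 72 h, 37 °C. Readout: CellTiter-Glo luminescence after 10 min. Data normalized, curve-fitted.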
ATXN viability – Viability Counterscreen for Primary qHTS for Inhibitors of ATXN expression; S2 cells (HEK-293 line with an ATXN2-luciferase reporter) viability, CellTiter-Fluor protease fluorescence, 24 h; Potency, µM (doses to about 56.7 µM), usual class: cytotoxic; actives 0.49% (n = 400,000); AID 651635, 2014; note: nearly all actives have a fitted effect of over 40% in size
ATXN2 expr inh – Primary qHTS for Inhibitors of ATXN expression. HEK-293 ATXN2-luciferase reporter, luminescence, 24 h. actives 0.72% (n = 360,000). Potency, µM (series often up to 57 µM), for the others: at the highest dose activity change, negative = inhibition, actives largely listed as inhibitors; note: % is set by controls: 0 for no effect and ±100 for the full control effect; nearly all actives have a fitted effect of over 55% in size
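qHTS (up to 57 uM final) was run with 24 h compound exposure of reporter cells at 37 °C. Each well was multiplexed: SteadyGlo luminescence measured ATXN2-luciferase expression after a fluorogenic Gly-Phe-AFC viability readout (25 uM final).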
HT1080 IDH1KD tx – qHTS for induction of synthetic lethality in tumor cells producing 2HG: qHTS for the HT-1080-IDH1KD cell line. HT-1080 IDH1 knockdown viability, ATP luminescence, 48 h. Potency, µM (titrated, usually from 46.1 µM), for the others: top-dose activity, negative = toxicity, most hits filed as cytotoxic. actives 2% (n = 360,000). AID 686971, 2013;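 note: 0% = DMSO wells and -100% = cell-free medium wells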
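HT-1080-IDH1KD cells (IDH1 knocked down), 750/well in RPMI with 5% FBS, treated with compound 48 h at 37 degrees C. Viability by CellTiter-Glo luminescence, normalised to DMSO and no-cell wells; concentration-response curves classed.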
KB-V1 MDR tox – qHTS assay for MDR1-selective chemotherapeutics: Primary screen using the drug-selected MDR subline cells KB-V1; KB-V1 MDR cells viability, CellTiter-Glo, 72 h; Potency, µM (highest dose often 46.1 µM), hits mostly cytotoxic; actives 3.4% (n = 400,000); note: % is set by controls: 0 for no effect and ±100 for the full control effect; nearly all actives have a fitted effect of over 60% in size
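Compound-treated KB-V1 multidrug-resistant cells, 72 h, 37 degrees C; viability by CellTiter-Glo. Fitted qHTS curves give the values.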
HT1080-NT tox – qHTS for induction of synthetic lethality in tumor cells producing 2HG: qHTS for the HT-1080-NT fibrosarcoma cell line. HT-1080-NT fibrosarcoma viability, CellTiter-Glo ATP luminescence, 48 h. Potency, µM (highest dose often 46.1 µM), for the others: at the highest dose activity, negative = less viability, hits mostly cytotoxic. actives 1.6% (n = 360,000);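 note: NT is the 2HG producing partner of a matched IDH1 knockdown line; 0% = DMSO-treated cells and -100% = media-only wells without cells; nearly all actives have a fitted effect of over 55% in size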
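Compounds were tested in concentration-response format on HT-1080-NT cells for 48 hours at 37 degrees C. Cell viability came from CellTiter-Glo luminescence; curves were classified by r2, response magnitude and activity.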
Numbers without * were called inactive; i = inactive; ? = inconclusive; / = not tested or not shown; ! = a repeat was not active. Calls come from the whole dose curve; as a rule, active = well fitted curve in the direction sought with a large enough effect; inconclusive = small, poorly fitted or top-dose-only effect, or another doubt; inactive = no such curve, though single readings can be large; an effect the other way counts as inactive or inconclusive. Potency is the fitted concentration of half-maximal effect.

SMILES | KB-3-1 tox | ATXN viability | ATXN2 expr inh | HT1080 IDH1KD tx | KB-V1 MDR tox | HT1080-NT tox
CCCn1c(SCC(=O)Nc2ccc(NC(=O)CC)cc2)nc2c1c(=O)n(C)c(=O)n2C | i | i | 1% | -3% | i | -1%
COc1ccc2oc(C(=O)NCCc3ccccc3)c(C)c2c1 | i | i | 4.5µM* | -2% | i | 4%
CC(=O)c1cccc(Nc2ccc(-c3ccccc3F)nn2)c1 | i | i | 55% | -4% | i | 0%
CC1CCC(C(C)C)C(OCC(O)CN2CCOCC2)C1 (centres undefined) | ? | i | -14% | 8% | i | 4%
COc1cccc(N2CCN(c3nc(C)c(C)c(=O)[nH]3)CC2)c1 | i | i | -10% | -23% | i | -11%
C[C@H]1CN([C@@H](C)CO)S(=O)(=O)c2ccc(C3=CCCC3)cc2O[C@@H]1CN(C)C(=O)C1CCCCC1 | ? | 20µM* | ? | ? | i | ?
COc1ccc(-c2c(C)nn3c(N4CCCCCC4)cc(C)nc23)cc1OC | 18µM* | ? | ? | ? | ? | ?
Cc1ccc(C=NNC(=O)c2cc(-c3cccnc3)nc3ccccc23)o1 | ? | i | -14% | ? | ? | ?
CC(=O)c1ccc(NS(=O)(=O)c2cc3c(cc2C)N(C)CCO3)cc1 | i | i | -18% | 16µM* | i | ?
NC(=O)CSc1nc2cc([N+](=O)[O-])ccc2n1-c1cccc(C(F)(F)F)c1 | i | ? | -8% | 1% | 6.5µM* | 2%
CCCc1cc(=O)[nH]c(SCc2nc(-c3ccccc3)no2)n1 | i | / | / | / | i | /
CCOc1ccc(Nc2c(S(=O)(=O)c3ccc(C)cc3)cnc3cc(OC)c(OC)cc23)cc1 | i | i | -2% | / | ? | /
Cc1cc(-c2csc(Nc3ccccn3)n2)ccc1F | i | i | 97% | ? | i | ?
O=C(N=Nc1c(O)[nH]c2ccc(Br)cc12)c1ccccc1-n1cccc1 | 5.2µM* | / | ? | 2.2µM* | 3.3µM* | 2.8µM*
Cc1cccc(N(C)C(=O)c2cc3cc4ccc(C)cc4nc3o2)c1 | ? | i | 36% | 13µM* | 12µM* | ?
O=C(O)c1cccc(-c2nnn(Cc3ccccc3Cl)n2)c1 | i | i | 11µM* | 0% | i | 4%
CC(C)CN(Cc1cc(=O)oc2cc(-c3ccccc3)c(O)cc12)CC(C)C | ? | i | -10% | ? | i | 26µM*
CN(C)c1ccc(CNC(=O)CN2C(=O)CCn3nc(-c4cn(C)c5ccccc45)cc32)cc1 | i | i | -8% | / | i | /
COC(=O)/C(=C\Nc1ccc(OC)cc1)NC(=O)c1ccc(Cl)cc1Cl | ? | i | 2% | -20% | i | -4%
COc1cc(=O)n2c(c1C(=O)NCc1ccco1)CCN(Cc1ccc3ccccc3c1)CC2 | / | i | / | / | / | /
O=S(=O)(c1ccc(-c2csc(Nc3ccc(F)cc3)n2)cc1)N1CCCC1 | i | i | -22% | ? | i | ?
Cc1cccc(NCc2nc3ccccc3n2Cc2ccccc2)c1 | i | i | 11% | ? | ? | -19%
Cc1noc(C)c1COc1cccc(C(=O)OCC(=O)N2CC(=O)Nc3ccccc32)c1 | 1.5µM* | i | 37% | 1.8µM* | ? | ?
CCC(C(=O)N1CCN(c2ccccc2)CC1)n1nc(C)n2c(cc3sccc32)c1=O (centres undefined) | 18µM* | / | / | / | ? | /
CC(OC(=O)c1cc(O)c2ccccc2c1O)C(=O)Nc1ccc(C(N)=O)cc1 (centres undefined) | i | i | -29% | ? | i | 16µM*
SMILES | KB-3-1 tox | ATXN viability | ATXN2 expr inh | HT1080 IDH1KD tx | KB-V1 MDR tox | HT1080-NT tox
COC(=O)[C@@]12C[C@@H](CC(=O)NCC3CCCCC3)C(=O)N(Cc3ccc4c(c3)OCO4)C1=CCC(C)(C)C2 | ? | / | / | ? | 21µM* | ?
Cc1ccc(S(=O)(=O)N2[C@H](CC(=O)c3cccs3)OC[C@@H]2C(C)C)cc1 | 18µM* | / | / | ? | 18µM* | ?
COc1cccc(C(=O)N2CCC[C@H]2C(=O)N2CCC[C@H]2C(=O)NCc2ccncc2)c1 | i | i | -5% | 8% | i | 23%
COc1ccc(/C=C2\C(=O)N(c3c(Cl)cc(Cl)cc3Cl)N=C2NC(=O)c2cccc([N+](=O)[O-])c2)cc1 | ? | / | 32µM* | 10% | ? | 1%
COc1cc(NC(=O)CSc2nc(C3CC3)nc3ccccc23)cc(OC)c1 | i | i | ? | ? | i | 13µM*
C=CCC[C@@H](Cc1ccc(F)cc1)C(=O)OC[C@@H](NC(=O)[C@@H](CC=C)CC(=O)N[C@@H](CO)Cc1ccccc1)C(C)(C)C | ? | 22µM* | ? | ? | ? | ?
O=C(CCCCCCC(=O)Nc1ccccc1)NO | 8.2µM* | ? | 179% | / | 1.3µM* | /
CNC(=O)C[C@H]1C(=O)N(CCc2ccccc2)C[C@@H]1C | i | i | 5% | 3% | i | 5%
CCOc1ccc(S(=O)(=O)NCc2ccncc2)cc1NC(=O)c1ccccc1F | ? | i | -1% | 23µM* | ? | ?
CC(C(=O)Nc1ccccc1C(F)(F)F)n1nc(-c2ccccc2)c2c(c1=O)CCCC2 (centres undefined) | ? | ? | ? | / | i | /
COc1ccc(C2C(C#N)=C(C)NC3=C2C(=O)c2ccccc23)cc1 (centres undefined) | i | i | -13% | 10% | i | 1%
O=C(C[N+]12CN3CN(CN(C3)C1)C2)c1ccc(O)c(O)c1 | i | / | / | / | i | /
CCc1cc(-c2[nH]ncc2-c2ccc3c(c2)OCO3)c(O)cc1O | i | ? | 11µM* | ? | 9.2µM* | ?
COc1ccc(NC(=O)c2cc(SC)ccc2Cl)cc1 | i | i | 2% | -25% | 15µM* | -11%
COc1ccccc1N(Cc1ccccc1)S(=O)(=O)c1cccc(C(=O)O)c1 | i | i | -10% | 3% | i | -2%
CCCNC(=O)C(=O)NCC(c1ccc2c(c1)OCO2)N1CCOCC1 (centres undefined) | i | / | / | / | i | /
